Test results as given in paper PMC13494018.
Values without a mark were called inactive. No rule for the calls is given here.

Target: CD276, Q5ZPR3
Sequence (Q5ZPR3 whole entry): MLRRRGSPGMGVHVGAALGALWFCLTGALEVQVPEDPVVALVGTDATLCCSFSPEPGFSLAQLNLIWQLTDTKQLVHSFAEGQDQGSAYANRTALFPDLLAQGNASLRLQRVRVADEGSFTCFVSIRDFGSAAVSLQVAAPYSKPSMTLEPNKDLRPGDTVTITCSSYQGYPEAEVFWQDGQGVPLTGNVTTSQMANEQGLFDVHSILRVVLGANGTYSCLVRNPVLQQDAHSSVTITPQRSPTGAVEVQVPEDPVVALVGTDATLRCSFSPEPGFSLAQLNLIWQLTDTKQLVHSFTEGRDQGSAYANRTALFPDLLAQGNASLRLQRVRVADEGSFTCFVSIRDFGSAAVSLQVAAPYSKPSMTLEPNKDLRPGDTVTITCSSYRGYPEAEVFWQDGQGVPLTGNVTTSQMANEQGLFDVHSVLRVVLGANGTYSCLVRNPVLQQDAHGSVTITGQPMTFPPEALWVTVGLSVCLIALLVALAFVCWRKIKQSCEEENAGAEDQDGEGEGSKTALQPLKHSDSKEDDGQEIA

| Binder | binding in a display sort |
| --- | --- |
| design_488_244881a1-ba0c-4c08-ad9c-1f64cf93580a_362_dldesign_0_cycle1_af2pred (protein) AEEERRRAALAERARAVLQQAAAVGSQAAIADPSVSGTILDGLKEAYELLARGEVERALEVAEALLASAQATLAAL | not found |
| design_488_244881a1-ba0c-4c08-ad9c-1f64cf93580a_1252_dldesign_0_cycle1_af2pred (protein) DAARRQGAVAFMQQVLESAKNYPEAAPIAQAGLDRVAAAVAAGAPADEVVALARREAAAANKAMIAAAKA | not found |
| design_488_244881a1-ba0c-4c08-ad9c-1f64cf93580a_782_dldesign_0_cycle1_af2pred (protein) AAAQAARAYAVLKAHADAAAKRAAELAAEGAEGARAGAQLLAVVSDAAAGAAKAFPEYAAELNALAAAAAAAAAAAAAAAAAAEAAA | not found |
| design_488_244881a1-ba0c-4c08-ad9c-1f64cf93580a_858_dldesign_0_cycle1_af2pred (protein) DEEREKLLAEAEKYLAAAVAAAKAAGVQGGQVRAIANSLAIALRTGNTAGAATLLTSLVATAAKVGPEVLTHANKAKEKATQWIALA | not found |
| design_488_244881a1-ba0c-4c08-ad9c-1f64cf93580a_1178_dldesign_0_cycle1_af2pred (protein) SDAEKAESALKFLNTLEEIGIIAKKEYGPEFAQNMINSIENSSKIFAAAVSPEYAKKILEKAKEAIEKIKAA | not found |
| design_488_244881a1-ba0c-4c08-ad9c-1f64cf93580a_478_dldesign_0_cycle1_af2pred (protein) ITEAEAKELAEMVRTPETAPEAAARLEALGAASTPGQAAFFRAAAALARLAAEAPEEERPRYAEGVLKILQAAI | not found |
| design_488_244881a1-ba0c-4c08-ad9c-1f64cf93580a_765_dldesign_0_cycle1_af2pred (protein) AADVAQAKEYAKQAKEFAEQADPELAKEVGKEAEALVKEAEADPSKAAEYLNKVGQLYVQAAAAAMKKLA | not found |
| design_488_244881a1-ba0c-4c08-ad9c-1f64cf93580a_642_dldesign_0_cycle1_af2pred (protein) AEAARKAALAVRTAAASFKAAADAGASAEAVKKLGEVMAQSVEAYDPEVGKEVKAKVEELAKLPDAKKAAAELAKFMEAKAKEVAAK | not found |
| design_488_244881a1-ba0c-4c08-ad9c-1f64cf93580a_1131_dldesign_0_cycle1_af2pred (protein) DEASEKAEAAYNKAKALEAAGADPNDILAAYVDAMGYLSEAARAAREAGREEEAEKWQAKLKEAQKNATKAAKAAVAAARA | not found |
| design_488_244881a1-ba0c-4c08-ad9c-1f64cf93580a_492_dldesign_0_cycle1_af2pred (protein) ATALLRSALAQAKSAIIAMKQDPEQGAQLAEGAALTAKAAGDEETAKKLEEAAKLAKEGKAEEAIKLLEEAAKELAKAI | not found |
| design_488_244881a1-ba0c-4c08-ad9c-1f64cf93580a_631_dldesign_0_cycle1_af2pred (protein) GLRESTEKVLEVAGQLAAQTAATSPELGPQAAAVAEAGRARAEALIAAGDYEGAFAAANEAAAQLSRLAVQAAQAAAAA | not found |
| design_488_244881a1-ba0c-4c08-ad9c-1f64cf93580a_688_dldesign_0_cycle1_af2pred (protein) DTARQALIASAQQARKQLEAAKALTPEEQARAAQAVLELARQLAESAEAAGDEEALALAREVAEAAEAAIKEAKAA | not found |
| design_488_244881a1-ba0c-4c08-ad9c-1f64cf93580a_1220_dldesign_0_cycle1_af2pred (protein) DETEKKREEAKKEAEKLIEELEKAGKEVAAVPAASNMALATAKQGKKQLKEAEKLSPEEALKVYEAVKKSAEVALEIARATKAALAA | not found |
| design_488_244881a1-ba0c-4c08-ad9c-1f64cf93580a_1386_dldesign_0_cycle1_af2pred (protein) DQARKATEAAAKALLAQVERLSEEAVKAAKEDPAEAKRYLEAAEALRDVIAGLADEEIAKEYAAKAKEIIEKARKEVEAYLAAK | not found |
| design_488_244881a1-ba0c-4c08-ad9c-1f64cf93580a_578_dldesign_0_cycle1_af2pred (protein) GAAAAARRAAAFTLLEIARSLVAAGPQYAGSAIRTAAQALALVAPEYEEEVRAVGREEGAAAAVEYARELLA | not found |
| design_488_244881a1-ba0c-4c08-ad9c-1f64cf93580a_1058_dldesign_0_cycle1_af2pred (protein) MAEAQALLLETAKEAYEYAKEDPENAEYYLAAATHVLRALSALTTDPAKAIELLEKAIEEAKKTDPEKGEELIKKIEEAKKLVEAAA | not found |
| design_488_244881a1-ba0c-4c08-ad9c-1f64cf93580a_931_dldesign_0_cycle1_af2pred (protein) MKELEEAAKRALELAPPEHRPLMERLVAIARELAKIIGDEEAAAILGEGVLEGARDPERAVDITMAAQGAAIRLAHARQSA | not found |
| design_488_244881a1-ba0c-4c08-ad9c-1f64cf93580a_1373_dldesign_0_cycle1_af2pred (protein) MTAAQAAAAVASLAQSAVLAAKQDPALAKQAVEAAQSFAIWATTKLGDAALAEAAAKALKDAGKAAPAVAKQAEAAAKAVLDTAKKL | not found |
| design_488_244881a1-ba0c-4c08-ad9c-1f64cf93580a_1393_dldesign_0_cycle1_af2pred (protein) SPADEVAARLNALLGAAIKALAADPAAGLALAEEARRLAEELAKKYPTPEVKRVAEAAKKMADAIGAAAQAQLAAAQA | not found |
